Test results: the supplement of paper PMC6555819

What was measured:
Experiment in all cases: PBM binding z-score (relative to random genomic background probes); higher = stronger binding; sequences stand for … in GC…GCGATTGACAGCGTAGAATGAAGG
[1] = test system: PPARg:RXRa DBDmut IVT, anti-RXR (DBD mutation: RXRa K156A/R161A, NR concentration 270 nM, RXRa partner concentration 90 nM)
Method in brief: (§1)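 For binding z-scores, the reference was random background probes on custom Agilent 4×180K protein-binding microarrays. These arrays were incubated 1 h with ligand-free nuclear receptor dimers in PBS pH 7.4, 2% milk, 0.02% Triton X-100, 1 mM DTT, 0.2 mg/mL BSA and 0.4 mg/ml salmon testes DNA. Fluorescence was scanned after antibody detection of each partner (one per run) and regression-normalized.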

[2] = test system: PPARg:RXRa IVT, anti-PPARg (NR concentration 270 nM, RXRa partner concentration 90 nM)
Method in brief: as §1

[3] = test system: PPARg DBDmut:RXRa IVT, anti-PPARg (DBD mutation: PPARg1 K132A/R137A, NR concentration 270 nM, RXRa partner concentration 90 nM)
Method in brief: as §1

[4] = test system: PPARg DBDmut IVT, anti-PPARg (DBD mutation: PPARg1 K132A/R137A, NR concentration 270 nM)
Method in brief: as §1

[5] = test system: PPARg homodimer (NR concentration 180 nM)
Method in brief: as §1

[6] = test system: PXR:RXRa (NR concentration 270 nM, RXRa partner concentration 90 nM)
Method in brief: as §1

[7] = test system: PXR homodimer (NR concentration 270 nM)
Method in brief: as §1

[8] = test system: RARa:RXR (NR concentration 270 nM, RXRa partner concentration 90 nM)
Method in brief: as §1

[9] = test system: RARa homodimer (NR concentration 270 nM)
Method in brief: as §1

[10] = test system: RARb:RXRa (NR concentration 270 nM, RXRa partner concentration 90 nM)
Method in brief: as §1

[11] = test system: RARb homodimer (NR concentration 270 nM)
Method in brief: as §1

[12] = test system: RARg:RXRa (NR concentration 270 nM, RXRa partner concentration 90 nM)
Method in brief: as §1

[13] = test system: RARg homodimer (NR concentration 270 nM)
Method in brief: as §1

[14] = test system: RXRa DBDmut IVT, anti-RXR (DBD mutation: RXRa K156A/R161A, NR concentration 90 nM)
Method in brief: as §1

[15] = test system: RXRa homodimer (NR concentration 180 nM)
Method in brief: as §1

[16] = test system: THRa:RXRa (NR concentration 90 nM, RXRa partner concentration 90 nM)
Method in brief: as §1

[17] = test system: THRa homodimer (NR concentration 90 nM)
Method in brief: as §1

[18] = test system: VDR:RXRa (NR concentration 270 nM, RXRa partner concentration 90 nM)
Method in brief: as §1

[19] = test system: VDR homodimer (NR concentration 270 nM)
Method in brief: as §1

Sequence | PBM binding z-score [1] | PBM binding z-score [2] | PBM binding z-score [3] | PBM binding z-score [4] | PBM binding z-score [5] | PBM binding z-score [6] | PBM binding z-score [7] | PBM binding z-score [8] | PBM binding z-score [9] | PBM binding z-score [10] | PBM binding z-score [11] | PBM binding z-score [12] | PBM binding z-score [13] | PBM binding z-score [14] | PBM binding z-score [15] | PBM binding z-score [16] | PBM binding z-score [17] | PBM binding z-score [18] | PBM binding z-score [19]
CGTCCAAGGTCAATGCTCGGTCAGTGAAAGCATT | 3.28 | 3.36 | -0.42 | -0.828 | 2.78 | 3.93 | 0.774 | 5.12 | 0.202 | 5.11 | 4.62 | 6.85 | 6.5 | 3.69 | 5.11 | 3.71 | 2.09 | 4.21 | 2.86
CAAACTAGGTCAAGGTCAAGGTCGGTTTGTGCCA | 8.6 | 8.73 | 2.59 | 1.56 | 5.52 | 5.33 | 2.34 | 5.61 | 2.92 | 5.2 | 5.4 | 6.25 | 7.34 | 2.79 | 6.62 | 4.54 | 4.73 | 5.24 | 4.06
TCATATAGGTACTACAGGTGAAAGTCGGCATCTA | 2.86 | 1.16 | 0.618 | 1.02 | 0.506 | 0.663 | 0.0757 | 0.847 | 0.606 | 0.472 | 0.25 | 0.654 | 0.428 | 1.33 | 0.935 | 0.692 | -0.00751 | 0.876 | 0.023
CAAACTAGGTCACGAAATGTCAAAGTCGAATGAC | 8.65 | 9.32 | 6.88 | 5.58 | 3.3 | 2.74 | 0.475 | 3.64 | 1.83 | 4.39 | 3.6 | 4.86 | 5.58 | 2.02 | 3.79 | 3.51 | 1.5 | 3.47 | 1.1
TTACCAAGGTGAGAGGTCGTTGATGCACGCCTTG | 1.49 | 4.04 | 0.616 | 0.0764 | 1.63 | 2.47 | 0.681 | 3.06 | -0.505 | 2.33 | 1.97 | 2.58 | 1.3 | 0.404 | 3.24 | 2.6 | 1.11 | 2.25 | 1.66
TCGAGTAGGTTACCAATGGGGGATTCAGCTTTCT | 3.04 | 3.87 | 3.52 | 5.09 | 0.376 | 1.15 | -0.444 | 1.17 | -0.393 | 1.06 | 0.472 | 1.09 | 0.478 | 0.789 | 0.767 | 0.805 | 0.162 | 0.83 | -0.0448
AATACAGGGTCACTAGGCCAGAGAAGGTACGAAT | 4.07 | 5.68 | 1.28 | 1.34 | 1.96 | 3.02 | 0.776 | 3.74 | 0.823 | 4.2 | 3.45 | 5.18 | 4.96 | 2.58 | 5.52 | 3.52 | 1.18 | 4.08 | 2.31
CCTAGTTGGTCGAGGTCACACACGCTATAGGTAC | 1.44 | 3.16 | 1.31 | -0.295 | 3.81 | 5.08 | 3.73 | 5.08 | 1.8 | 3.63 | 3.98 | 4.6 | 4.42 | 2.64 | 5.16 | 4.16 | 4.15 | 4.8 | 4.51
TAGCCTAGGTCATTCAGGTGCCAGTATAGAAAGC | 1.57 | 2.83 | 0.483 | -0.0925 | 1.13 | 2.17 | 0.327 | 2.34 | -0.175 | 3.6 | 2.67 | 4.44 | 3.98 | 1.73 | 2.97 | 3.13 | 1.06 | 3.1 | 1.66
GGAACGAGGGCAATTTGATAGCAGAGTTTGATGG | 3.43 | 2.2 | -0.942 | -0.307 | 0.234 | 0.484 | 0.475 | 0.401 | -0.342 | 1.64 | 0.804 | 1.04 | 1.25 | 1.74 | 0.881 | 0.709 | -0.191 | 0.368 | 0.777
CCGACTGGGGCTGAAAGGTTACCATACCATCCGG | -0.623 | -0.162 | -1.05 | -1.01 | 0.352 | 1.1 | -0.23 | 1.85 | -0.057 | 1.46 | 1.92 | 1.33 | 0.724 | -0.859 | 1.75 | 0.974 | -0.189 | 0.343 | -0.252
TAATATAGGTAATACAGGTGAAAGTCGGCATCTA | 5.72 | 5.56 | 2.44 | 1.91 | 1.32 | 0.362 | 0.607 | 0.476 | 1.83 | 0.621 | 0.493 | 0.614 | 0.786 | 0.247 | 0.906 | 0.893 | 0.26 | 0.659 | 0.35
AGAGACAGGTGAGTGAAGGTAACTCAGCTGGACG | 0.422 | 0.599 | 0.635 | -0.659 | 0.101 | 0.0989 | 0.169 | 0.435 | -0.0726 | 0.876 | 0.498 | 0.327 | 0.547 | -0.787 | 0.592 | 1.75 | 0.04 | -0.141 | -0.14
ATCTCTAGGTAACCAAGTTCAGAGAATGCCGAAC | 3.4 | 2.88 | 1.18 | 0.83 | 0.879 | 2.15 | 1.71 | 0.548 | 0.605 | 1.22 | 1.48 | 0.849 | 1.13 | 0.821 | 0.723 | 1.46 | 0.471 | 4.26 | 2.7
CCTAGCACGCCAGGGTCACTCAAGCATTTCGCTT | -0.508 | 0.0216 | -0.715 | -1.26 | 0.342 | 2.48 | -0.243 | 2.55 | -0.31 | 2.44 | 2.65 | 2.94 | 2.18 | 0.65 | 3.14 | 2.76 | 1.12 | 2.56 | 0.973
